{
  "source": "PubChem BioAssay (NCI)",
  "note": "About 83,000 compounds went through this panel and 20% of them were active in at least one assay; those are over-represented in the sample as a whole.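 The endpoint reported here, percent growth, reads 100 for growth as untreated, 0 for no net growth and -100 for all cells dead.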 Unmarked numbers belong to inactive results. Activity calls are given as the source filed them. The calls were made as follows: active = growth percent below 10; inactive = the rest.",
  "data": [
    {"system": "BT-549 breast", "assay": "NCI-60 one-dose screen, 48 h (100 = growth as untreated, 0 = no growth, -100 = all killed)", "conditions": "10 µM", "values": [
      {"smiles": "O=S(=O)(Nc1ncccn1)c1ccc(-n2c(-c3ccccc3)nc(-c3ccccc3)c2-c2ccccc2)cc1", "growth": "69%"},
      {"smiles": "COc1ccc(-c2cc(-c3cc(C(=O)c4ccccc4)n4ccc(C)cc34)nc(N)c2C#N)cc1", "growth": "22.4%"},
      {"smiles": "N#Cc1ccc(NC(=O)CSc2ccc(-c3ccc(Br)cc3)nn2)cc1", "growth": "70.5%"},
      {"smiles": "CCCn1c(O)c(N=Nc2nc(-c3cc4ccccc4oc3=O)cs2)c2cc(Br)ccc21", "growth": "113%"},
      {"smiles": "COc1cc2oc(-c3cccc(C(=O)Nc4ccc(Cl)cc4)c3)cc(=O)c2c(OCCNC(=O)CNC(=O)OC(C)(C)C)c1OC", "growth": "51.2%"},
      {"smiles": "CCCCOc1ccc(Nc2nc3ccccc3nc2Nc2ccc(OCCCC)cc2)cc1", "growth": "104%"},
      {"smiles": "COc1cc(NC(=O)CSc2nnc(-c3ccc4nc(-c5ccc(Cl)cc5)[nH]c4c3)o2)cc(OC)c1OC", "growth": "63.1%"},
      {"smiles": "O=C(NO)c1ccc(CNC(=O)[C@H]2Cc3c([nH]c4ccccc34)[C@H](c3ccc(Cl)cc3)N2)cc1", "growth": "26.9%"},
      {"smiles": "N#Cc1c(NC(=O)c2ccc(C(F)(F)F)c(Cl)c2)sc2c1CCC(=O)C2", "growth": "-82.1% (active)"},
      {"smiles": "O=C(Cc1ccc2c(c1)CN(C1CCC(=O)NC1=O)C2=O)NCc1cccc2ccccc12", "note": "(configuration not stated)", "growth": "-52.8% (active)"},
      {"smiles": "CCOC(=O)CNC(=O)CN(Cc1ccccc1)C(=O)[C@@]1(C)CCC[C@]2(C)[C@H]3C[C@H]4C(C(C)C)=C[C@]3(CC[C@H]21)[C@@H]1C(=O)OC(=O)[C@@H]14", "growth": "76.2%"},
      {"smiles": "O=C(NCCCCCCCCCC[P+](c1ccccc1)(c1ccccc1)c1ccccc1)c1ccc(-n2nc(-c3ccccc3O)nc2-c2ccccc2O)cc1", "growth": "-87.4% (active)"}
    ]}
  ]
}
